# Assay results: the supplement of paper PMC13380429
# Where a name gives a salt, the structure may show the parent alone.
# Assays:
# [1] = tested on: Vero E6 infected with SARS-CoV-2; assay: morphology score (similarity to uninfected cells); higher = more like uninfected cells; conditions: 24 h
# [2] = tested on: Vero E6 infected with SARS-CoV-2; assay: SARS-CoV-2 infection rate relative to infected DMSO; higher = more infection, active = 60 or less; conditions: 24 h
SMILES,morphology score [1],SARS-CoV-2 infection rate [2]
C[C@]12C=CC(=O)C=C1CC[C@@H]1[C@@H]2[C@@H](O)C[C@@]2(C)[C@H]1CC[C@]2(O)C(=O)COP(=O)(O)O [prednisolone-sodium-phosphate] (10 µM),-0.0179,93.5% (inactive)
O=C(O)c1ccccc1Nc1cc(Cl)ccc1C(=O)O [lobenzarit] (10 µM),0.04,113% (inactive)
COc1cc(Nc2nc3ccccc3nc2NS(=O)(=O)c2ccc(NC(=O)c3ccc(C)c(OC)c3)cc2)cc(OC)c1 (10 µM),0.0476,119% (inactive)
O=C1[C@@H]2[C@H]3CC[C@H](C3)[C@@H]2C(=O)N1CCCCN1CCN(c2ncccn2)CC1 [tandospirone] (10 µM),-0.0978,99% (inactive)
Cc1cn([C@@H]2C[C@@H](O)[C@H](CO)O2)c(=O)[nH]c1=O [telbivudine] (10 µM),-0.036,118% (inactive)
Nc1nc2ccc(OC(F)(F)F)cc2s1 [riluzole] (10 µM),0.188,105% (inactive)
CCCCCCCCCCCCCCCCCCOP(=O)([O-])OC1CC[N+](C)(C)CC1 [perifosine] (10 µM),0.116,104% (inactive)
C[C@@H](O)[C@H]1C(=O)N2C(C(=O)O)=C(S[C@@H]3CN[C@H](C(=O)Nc4cccc(C(=O)O)c4)C3)[C@H](C)[C@H]12 [ertapenem] (10 µM),0.126,106% (inactive)
C[N+](C)(C)CCCCCNCC12CC3CC(CC(C3)C1)C2 (10 µM),-0.0308,112% (inactive)
CN1c2cc3c(cc2N=C(c2ccc(C(=O)O)cc2)c2ccccc21)C(C)(C)CCC3(C)C (0.833333 µM),-0.141,107% (inactive)
COc1ccc(Cc2cnc(N)nc2N)cc1OC [diaveridine] (10 µM),0.191,101% (inactive)
c1ccc2c(c1)CCCc1cc(NCCN3CCOCC3)nnc1-2 (10 µM),-0.11,116% (inactive)
Cc1n[nH]c(C)c1Cc1sc2c(c1C(=O)N1C[C@H](O)CO1)c(=O)n(C)c(=O)n2CC(C)C (10 µM),0.0657,106% (inactive)
Nc1nc(-c2ccc(Cl)c(Cl)c2)c(-c2ccncc2)s1 (10 µM),0.37,99.5% (inactive)
CC1=NN(c2ccccc2)C(=O)C1 [edaravone] (10 µM),0.127,101% (inactive)
COc1ccc(CC2NCCc3cc(OC)c(OC)cc32)cc1OC (stereo not given) [tetrahydropapaverine] (10 µM),-0.026,108% (inactive)
CCCOc1ccc(Br)cc1-c1cc(-c2ccc(Cl)cc2)[nH]c1-c1ccncc1 (10 µM),0.113,100% (inactive)
CNC(=O)N(C)N=O [nitrosodimethylurea] (10 µM),0.0639,106% (inactive)
CC1=C(C(=O)O)N2C(=O)[C@@H](NC(=O)[C@H](N)c3ccc(O)cc3)[C@H]2SC1 [cefadroxil] (10 µM),-0.016,108% (inactive)
CC#CCC(C)[C@H](O)/C=C/[C@@H]1[C@H]2C/C(=C/CCCC(=O)O)C[C@H]2C[C@H]1O (stereo not given in full) [iloprost] (10 µM),0.0115,108% (inactive)

SMILES,morphology score [1],SARS-CoV-2 infection rate [2]
CC(=O)SCCC(=O)N1[C@H](C)CCC[C@@H]1C(=O)O [methiopril] (10 µM),0.0927,102% (inactive)
O=C(NCCS(=O)(=O)c1ccc(C(F)(F)F)cn1)c1ccc(Cl)cc1 (10 µM),0.178,99% (inactive)
CO/N=C(\C(=O)N[C@@H]1C(=O)N2C(C(=O)O)=C(CSc3nc(=O)c(O)nn3C)CS[C@H]12)c1csc(N)n1 [ceftriaxone] (10 µM),-0.108,112% (inactive)
CCOC(=O)c1cc(C#N)c(N2CCC(C(=O)NS(=O)(=O)Cc3ccccc3)CC2)nc1C (10 µM),0.128,108% (inactive)
Cc1ccc(S(N)(=O)=O)cc1 [para-toluenesulfonamide] (10 µM),-0.0434,106% (inactive)
O=S(=O)(/N=C/c1c(O)ccc2ccccc12)c1cccs1 (10 µM),0.103,98.5% (inactive)
O=C(O)[C@H](CC(=O)N1C[C@H]2CCCC[C@H]2C1)Cc1ccccc1 [mitiglinide] (10 µM),0.0871,108% (inactive)
COc1cc2nccc(Oc3ccc(NC(=O)Nc4ccc(F)cc4F)c(F)c3)c2cc1OC (10 µM),0.12,111% (inactive)
O=C1CN(/N=C/c2ccc([N+](=O)[O-])o2)C(=O)N1 [nitrofurantoin] (10 µM),0.168,112% (inactive)
CCOC(=O)NNc1nncc2ccccc12 [todralazine] (10 µM),0.0897,106% (inactive)
CN(C)CCOc1ccc(/C(=C(/CCCl)c2ccccc2)c2ccccc2)cc1 [Toremifene citrate] (10 µM),0.422,77% (inactive)
CN1CCN(C(c2ccccc2)c2ccc(Cl)cc2)CC1 (stereo not given) [chlorcyclizine] (10 µM),0.134,102% (inactive)
CO[C@H]1/C=C/O[C@@]2(C)Oc3c(C)c(O)c4c(O)c(c(/C=N/N5CCN(C)CC5)c(O)c4c3C2=O)NC(=O)/C(C)=C\C=C\[C@H](C)[C@H](O)[C@@H](C)[C@@H](O)[C@@H](C)[C@H](OC(C)=O)[C@@H]1C [rifampin] (0.833333 µM),-0.0289,112% (inactive)
CC(C)(C)NC(=O)[C@@H](c1cccnc1)N(C(=O)c1ccco1)c1ccc(C(C)(C)C)cc1 (10 µM),0.333,83% (inactive)
Cc1ccccc1/N=N/c1ccc(/N=N/c2c(O)ccc3ccccc23)c(C)c1 [sudan-IV] (10 µM),0.126,92% (inactive)
O=C(O)c1cc(-c2ccc(F)cc2F)ccc1O [diflunisal] (10 µM),-0.15,110% (inactive)
CNc1nc(C)nc(N[C@H]2CCC[C@@H](C(=O)NCc3ccc(C#N)cc3C(F)(F)F)C2)n1 (10 µM),-0.0488,104% (inactive)
O=C(NCc1ccccc1)c1csc(Nc2ccncn2)n1 [thiazovivin] (0.833333 µM),0.654,99% (inactive)
CC1=C(/C=C/C(C)=C/C=C/C(C)=C/C(=O)Nc2ccc(O)cc2)C(C)(C)CCC1 [fenretinide] (10 µM),-0.442,116% (inactive)
C[C@H]1NC(=O)NC1=O [5-methylhydantoin-(D)] (10 µM),0.121,102% (inactive)

SMILES,morphology score [1],SARS-CoV-2 infection rate [2]
N[C@@H](Cc1ccc(O)cc1)C(=O)NCC(=O)NCC(=O)O (10 µM),-0.0946,114% (inactive)
COc1ccc(COc2ccc(Cc3cnc(N)nc3N)cc2OC)cc1 (10 µM),-0.072,112% (inactive)
O=C1C[C@@]2(C(=O)N1)C(=O)N(Cc1ccc(Br)cc1F)C(=O)c1cccn12 [ranirestat] (10 µM),0.148,94.5% (inactive)
O=C(Nc1ccc(C(=O)O)c(O)c1)c1ccccc1 [benzoylpas] (10 µM),0.206,91.5% (inactive)
CCCCN1CCC(CNC(=O)c2c3n(c4ccccc24)CCCO3)CC1 [piboserod] (10 µM),0.132,92.5% (inactive)
CCCCC/N=c1\ccn(Cc2ccccc2)c2ccccc12 (10 µM),0.0295,108% (inactive)
CCN(Cc1ccc(Cl)nc1)/C(=C/[N+](=O)[O-])NC [nitenpyram] (10 µM),0.0591,101% (inactive)
CC1=C(/C=C/C(C)=C/C=C/C(C)=C/C(=O)O)C(C)(C)CCC1 [tretinoin] (10 µM),-0.0366,104% (inactive)
COCCOCCOc1ccc(C2=N[C@@](C)(C(=O)O)CS2)c(O)c1 (10 µM),0.128,102% (inactive)
CCOc1cc(C=O)ccc1O [ethyl-vanillin] (10 µM),0.19,100% (inactive)
CCCc1nc(C)c2c(=O)nc(-c3cc(S(=O)(=O)N4CCN(CC)CC4)ccc3OCC)[nH]n12 [vardenafil] (10 µM),0.227,97.5% (inactive)
NCCC(Oc1ccc(C(F)(F)F)cc1)c1ccccc1 (stereo not given) [norfluoxetine] (10 µM),0.568,59% (active)
CC(=O)N[C@@H](CC(C)C)C(=O)O [acetyl-l-leucine] (10 µM),0.134,94.5% (inactive)
O=C(OCCN1CCCCC1)c1c[nH]c2ccccc12 (10 µM),0.0285,102% (inactive)
CC(C)[C@]12O[C@H]1[C@@H]1O[C@]13[C@]1(O[C@H]1C[C@H]1C4=C(CC[C@@]13C)C(=O)OC4)[C@@H]2O [triptolide] (10 µM),0.381,89% (inactive)
CN[C@@H](C)C(=O)N[C@H](C(=O)N1CCC[C@H]1C(=O)N[C@H]1c2ccccc2C[C@H]1OCC#CC#CCO[C@@H]1Cc2ccccc2[C@@H]1NC(=O)[C@@H]1CCCN1C(=O)[C@@H](NC(=O)[C@H](C)NC)C1CCCCC1)C1CCCCC1 (10 µM),-0.161,112% (inactive)
CO/N=C(\C(=O)N[C@@H]1C(=O)N2C(C(=O)O)=C(CSC(=O)c3ccco3)CS[C@H]12)c1csc(N)n1 (10 µM),0.156,104% (inactive)
Cn1cc(C(=O)OCC2CCN(CCNS(C)(=O)=O)CC2)c2ccccc21 (10 µM),0.228,96% (inactive)
COc1cc(N)c(Cl)cc1C(=O)OCCCN1CCCCC1 (10 µM),0.0833,100% (inactive)
CO[C@H]1C[C@@H]2CC[C@@H](C)[C@@](O)(O2)C(=O)C(=O)N2CCCC[C@H]2C(=O)O[C@H]([C@H](C)C[C@@H]2CC[C@@H](O)[C@H](OC)C2)CC(=O)[C@H](C)/C=C(\C)[C@@H](O)[C@@H](OC)C(=O)[C@H](C)C[C@H](C)/C=C/C=C/C=C/1C [sirolimus] (10 µM),-0.126,104% (inactive)
